This excerpt belongs to a sample that is enriched for hits.
CHX counter: counter-screen for Shiga toxin inhibitors: cycloheximide protein synthesis inhibition. cell reporter, cycloheximide protein synthesis inhibition counterscreen. max response, %. 12% of 300,000 active; in the data active means max response mostly above about 13%, no sharp cut-off; inactive means mostly below about 14%; further: read at 38.3 µM for the half of the compounds with a filed dose; 0% is about no effect
AMA1 RON2 block: AMA1-RON2 (P. falciparum) interaction inhibition | AlphaScreen AMA1-biotinylated RON2 peptide binding | Potency, µM (titrated, usually from 58.2 µM), for the others: at the highest dose activity change, negative = inhibition, most hits filed as inhibitors | 0.2% of 360,000 active | AID 720542;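 further: potency means the concentration at half of the fitted maximal effect; 0% = vehicle wells and -100% = peptide control; nearly all actives have a fitted effect of over 45% in size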
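AMA1 (3D7) with his tag at 25 nM final met compounds first, then biotinylated RON2 peptide at 25 nM; detection used donor plus acceptor beads, 10 µg/mL apiece, read by AlphaScreen after 30 min at room temperature.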
Shiga inhibitor: Shiga toxin inhibition. Vero cells, Shiga toxin protein synthesis inhibition reporter. inhibition, % at 38.7 µM. AID 2315. 9.2% of 290,000 active; in the data active means inhibition mostly above about 28%, no sharp cut-off; inactive means mostly below about 43%; further: 0% is about no effect
SARS PLpro yeast: blocks SARS-CoV papain-like protease in a yeast assay; S. cerevisiae expressing SARS-CoV PLpro, growth rescue; 0.19% of 330,000 active; Potency, µM (series often up to 32.9 µM), without a hit: at the highest dose activity, positive = growth rescue, actives largely listed as activators; AID 485353; calls by dose curve; further: potency means the concentration at half of the fitted maximal effect; 0% is about no effect; nearly all actives have a fitted effect of over 55% in size
AmpC detergent: inhibitors of E. coli AmpC beta-lactamase with detergent | Potency, µM (doses to about 114 µM), without a hit: top-dose activity change, negative = inhibition, actives largely listed as inhibitors | 0.041% of 370,000 active | AID 485294 | AmpC hydrolysis of nitrocefin, absorbance 480 nm, 0.01% Triton | P00811;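 further: potency means the concentration at half of the fitted maximal effect; 0% = no-compound wells and -100% = no-enzyme wells; nearly all actives have a fitted effect of over 25% in size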
Target sequence (P00811 whole entry, looked up): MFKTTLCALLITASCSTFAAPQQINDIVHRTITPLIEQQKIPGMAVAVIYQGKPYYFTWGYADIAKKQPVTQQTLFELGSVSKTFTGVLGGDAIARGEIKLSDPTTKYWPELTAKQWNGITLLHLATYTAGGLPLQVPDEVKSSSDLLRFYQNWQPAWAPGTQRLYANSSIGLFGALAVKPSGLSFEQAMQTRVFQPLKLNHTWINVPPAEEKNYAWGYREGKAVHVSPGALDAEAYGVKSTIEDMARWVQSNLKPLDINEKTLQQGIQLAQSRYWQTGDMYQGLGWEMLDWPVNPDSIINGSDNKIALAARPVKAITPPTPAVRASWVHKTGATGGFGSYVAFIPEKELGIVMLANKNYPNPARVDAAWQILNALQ
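AmpC (5.3 nM in the dispensed reagent) in 20 mM phosphate pH 7.0 with 0.01% (detergent screen) or 0.0001% Triton X-100 was preincubated with compounds for 15 min at room temperature. Nitrocefin was then added from an 800 uM solution, and hydrolysis was followed at 480 nm.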
AmpC no deterg: inhibitors of E. coli AmpC beta-lactamase without detergent; P00811; AmpC nitrocefin hydrolysis, absorbance 480 nm, 0.0001% Triton; Potency, µM (highest dose often 57.1 µM), for the others: at the highest dose activity change, negative = inhibition, hits mostly inhibitors; 0.52% of 330,000 active; AID 485341;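 further: potency means the concentration at half of the fitted maximal effect; plate controls were no compound for no effect and no enzyme for full effect; nearly all actives have a fitted effect of over 20% in size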
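20 mM phosphate pH 7.0 + 0.01% (detergent screen) or 0.0001% Triton X-100; 5.3 nM AmpC reagent; cpd preinc 15 min RT; nitrocefin (800 uM stock) to start; A480 q20 s × 4 min; Activity was normalised to no-enzyme and no-compound control wells.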
An asterisk follows results filed as active. Unless noted, the call rests on the fitted dose curve; in most records, active means well fitted curve in the direction sought with a large enough effect; inconclusive means small, poorly fitted or top-dose-only effect, or another doubt; inactive means no such curve, though single readings can be large; an effect the other way counts as inactive or inconclusive.

What do the screens show for `CCOC(=O)CSc1nc(C2CC2)cc(-c2ccc(Cl)cc2)c1C#N`?
CHX counter: -5; AMA1 RON2 block: 25%; Shiga inhibitor: 14; SARS PLpro yeast: 2%; AmpC detergent: 5%; AmpC no deterg: -20%

How did Cc1ccc(NC(=O)Cn2c(=O)oc3cc(S(=O)(=O)N4CCC(C)CC4)ccc32)cc1C do in these assays?
CHX counter: -5; AMA1 RON2 block: -1%; Shiga inhibitor: -4; SARS PLpro yeast: -9%; AmpC detergent: -7%; AmpC no deterg: -36%

Results for Cc1ccc(-n2nnc(-c3nccs3)n2)cc1 ?
CHX counter: 1; AMA1 RON2 block: 1%; Shiga inhibitor: -17; SARS PLpro yeast: -2%; AmpC detergent: -8%; AmpC no deterg: -9%

Results for CCCc1cc(=O)c2ccc(OCC(C)=O)cc2o1 ?
CHX counter: 2; AMA1 RON2 block: 9%; Shiga inhibitor: 3; SARS PLpro yeast: 1%; AmpC detergent: inconclusive; AmpC no deterg: 0%

How did O=C(N/N=C/c1ccccc1[N+](=O)[O-])c1ccc2nc[nH]c2c1 do in these assays?
CHX counter: 18*; AMA1 RON2 block: 11%; Shiga inhibitor: 32; SARS PLpro yeast: 0%; AmpC detergent: 4%; AmpC no deterg: -16%

Results for COc1ccc2c(c1)CCc1sc(NC(=O)c3ccco3)nc1-2 ?
CHX counter: 50*; AMA1 RON2 block: -7%; Shiga inhibitor: 129*; SARS PLpro yeast: -28%; AmpC detergent: 2%; AmpC no deterg: -12%

What do the screens show for `COc1cc(/C=C2/C(=N)N3C=CSC3=NC2=O)ccc1OCCCOc1c(C)cccc1C`?
CHX counter: -2; AMA1 RON2 block: 79%; Shiga inhibitor: 35; SARS PLpro yeast: -4%; AmpC detergent: 0%; AmpC no deterg: -24%

How did O=C(Nc1ccc2nc(-c3ccco3)c(-c3ccco3)nc2c1)N1CCCCCC1 do in these assays?
CHX counter: 5; AMA1 RON2 block: 12µM*; Shiga inhibitor: 8; SARS PLpro yeast: -5%; AmpC detergent: 3%; AmpC no deterg: -36%

How did CSCC[C@H](CO)NC(=O)[C@H]1O[C@@H](n2cnc3c(N)ncnc32)[C@H](O)[C@@H]1O do in these assays?
AMA1 RON2 block: 0%

How did Cc1cccc(OCCCC(=O)N2CCCc3ccccc32)c1C do in these assays?
CHX counter: 28*; AMA1 RON2 block: 13%; Shiga inhibitor: 10; SARS PLpro yeast: -7%; AmpC detergent: -3%; AmpC no deterg: 57%

What do the screens show for `COc1ccc(OC2CCN(S(=O)(=O)c3cccc(F)c3)CC2)cc1`?
CHX counter: 36*; AMA1 RON2 block: 19%; Shiga inhibitor: 81*; SARS PLpro yeast: -4%; AmpC detergent: -3%; AmpC no deterg: -15%

What do the screens show for `COc1ccc(C)cc1NC(=O)Nc1ccc2c(c1)CCC2`?
CHX counter: 24*; AMA1 RON2 block: 0%; Shiga inhibitor: 29; SARS PLpro yeast: 7%; AmpC detergent: -11%; AmpC no deterg: inconclusive

How did CCCNC(=O)c1c(O)c2c([nH]c1=O)CCCC2 do in these assays?
CHX counter: 12; AMA1 RON2 block: -8%; Shiga inhibitor: 12; SARS PLpro yeast: -1%; AmpC detergent: 0%; AmpC no deterg: 165%

What do the screens show for `CCOC(=O)c1sc2nccc(N(C)C)c2c1N=CNOCc1ccccc1`?
CHX counter: 16*; AMA1 RON2 block: 78%; Shiga inhibitor: 21; SARS PLpro yeast: -14%; AmpC detergent: 1%; AmpC no deterg: 93%

How did Oc1ccccc1C=NNC(=S)Nc1ccc(F)cc1 do in these assays?
AMA1 RON2 block: -60%

Results for CCOC(=O)C1CCN(C(c2cc3ccc(C)cc3[nH]c2=O)c2nnnn2C2CCCCC2)CC1 (configuration not stated) ?
CHX counter: -1; AMA1 RON2 block: -9%; Shiga inhibitor: -1; SARS PLpro yeast: 9%; AmpC detergent: -11%; AmpC no deterg: -5%

What do the screens show for `CCOC(=O)c1cc(C(=O)c2cc(Cl)ccc2O)coc1=N`?
CHX counter: -3; AMA1 RON2 block: 6%; Shiga inhibitor: 22; SARS PLpro yeast: -3%; AmpC detergent: -3%; AmpC no deterg: 5µM*
